EWS-Fli inh = EWS/Fli-driven NR0B1 reporter inhibitors, primary screen, A673 cells, NR0B1 luciferase, luminescence, MLPCN library; viability-normalised; inhibition, % at 12.6 µM; AID 651661, 2012; hit rate 0.67% among 350,000;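 active = mean inhibition of at least 50% after viability correction, with every replicate also passing that limit; inconclusive = mean reaches 50% but only one of two replicates passes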;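 note: firefly luciferase signal divided by Alamar Blue viability fluorescence both relative to DMSO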
MITF TRPM1 inh = inhibitors of MITF-dependent TRPM1 promoter reporter, primary screen, cell-based, SK-MEL-5, single point, luciferase | AID 488899, 2010 | inhibition, % at 12.5 µM | SK-MEL-5 TRPM1 promoter luciferase, 24 h | hit rate 0.83% among 330,000;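 active = mean inhibition across replicates of 60% or more, whatever share of single replicates reaches that level; inconclusive = some that reach 60%, reason not given; inactive = mean inhibition across replicates below 60%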
LGR2 inh = inhibitors of bursicon-induced LGR2 CRE-luciferase signal, primary screen, cell-based, HEK293, CRE-luciferase reporter, bursicon stimulation. Drosophila bursicon receptor LGR2 (rickets). bursicon-stimulated, 4 h. inhibition, % at 9.99 µM. hit rate 0.35% among 380,000. AID 720647, 2013;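 active = drop in luminescence signal, shown as inhibition above about 50% in the replicate tests, limit read from the data, passing the limit was not always enough; inconclusive = probably only some replicates passing the limit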;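 note: agonist challenge used bursicon conditioned medium at about half maximal strength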
EBV LMP1 NFkB = EBV LMP1-driven NF-kappaB luciferase reporter inhibitors, primary screen, cell-based, luminescence, single point. LMP1-induced NF-kappaB luciferase reporter cells. inhibition, % at 12.5 µM. hit rate 0.69% among 350,000. AID 504558, 2011; in the data active = inhibition above about 41%; inconclusive = no clear call, values can overlap the other calls;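 note: 0% = neutral control wells and 100% = reference inhibitor control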
Shn3 3UTR inh = reduction of Shn3 3'UTR firefly luciferase signal, primary screen, Schnurri-3 inhibitor project, cell-based, Clone20 osteoblasts, set 2 | Clone20 osteoblast Shn3 3'UTR firefly luciferase, 24 h | hit rate 0.52% among 360,000 | inhibition, % at 12.5 µM;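 active = mean inhibition of at least 75% with every replicate also reaching 75%; inconclusive = mean inhibition at least 75% but some replicate below; inactive = mean inhibition below 75%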;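 note: 0% = median of neutral control wells and 100% = pilot-screen positive control compound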
PAX8 inh HTS = inhibitors of PAX8-driven TPO luciferase reporter, primary screen, RMG-I cells, single concentration; SteadyGlo, 24 h; inhibition, % at 12.6 µM; hit rate 1.2% among 360,000; AID 652154, 2013;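 active = mean replicate inhibition at least 60% with every replicate also reaching 60%; inconclusive = only one of the two criteria is met; inactive = mean below 60% and not all replicates reaching 60%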;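 note: luciferase light reporting Pax8 driven TPO promoter activity; plate controls were median of neutral control wells for no effect and mitoxantrone controls for full effect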
Starred values were filed as active, the others as inactive; ? = inconclusive; nt = not tested or not shown. Compounds with a hit are over-represented: about 2.2% of the library has one in this group of screens.

SMILES	EWS-Fli inh	MITF TRPM1 inh	LGR2 inh	EBV LMP1 NFkB	Shn3 3UTR inh	PAX8 inh HTS
C[C@H](NC(=O)c1ccco1)C(=O)Nc1nc(-c2ccccn2)cs1	12	13	14	9	43	-1
C[C@@H]1CN([C@H](C)CO)C(=O)c2cccc(NC(=O)Nc3ccccc3)c2O[C@@H]1CN(C)C(=O)Nc1ccc2c(c1)OCO2	-37	nt	4	nt	nt	-6
COc1ccc(Cl)cc1/C=C1/C(=O)ON=C1C	6	-1	16	1	-19	7
O=C(CCCN1C(=O)/C(=C/c2cccs2)SC1=S)Nc1cccnc1	-26	-7	-11	10	4	31
Cc1cccc(S(=O)(=O)N[C@H]2CC[C@H](CCNS(=O)(=O)c3ccccc3F)O[C@H]2CO)c1	-6	nt	2	nt	nt	2
N#C/C(=C(/O)c1ccc([N+](=O)[O-])o1)c1nc2ccccc2[nH]1	9	87*	12	-3	11	46
O=C(N/N=C/c1ccc(Cl)c([N+](=O)[O-])c1)c1cc(-c2ccc3c4c(cccc24)CC3)n[nH]1	24	57	2	35	10	97*
O=[N+]([O-])c1cc(S(=O)(=O)NCCN2CCOCC2)ccc1Sc1nnnn1-c1ccccc1	13	79*	nt	-11	8	59
CCOc1ccc(N(CC(=O)N2CCc3ccccc32)S(=O)(=O)c2c(C)noc2C)cc1	10	20	20	47*	-7	37
CCc1cccc2c(C(=O)CN3C(=O)C(=O)N(C4CCCC4)C3=O)c[nH]c12	-1	5	-4	3	-3	-2
COc1ccc(CNC(=O)C[C@H]2CC[C@H](NC(=O)c3cccc(F)c3)[C@H](CO)O2)cc1	-2	nt	-5	nt	nt	10
O=C(Nc1ccc(C(F)(F)F)cc1)Nc1ccc2c(c1)[C@H]1C[C@@H](CC(=O)N3CCc4ccccc4C3)O[C@@H](CO)[C@H]1O2	-7	nt	-8	nt	nt	97*
Cn1nc(C(C)(C)C)cc1C(=O)N1CCCCC1c1cc(C(=O)Nc2ccc(F)c(Cl)c2)no1 (stereo unspecified)	16	nt	nt	nt	86*	25
COC(=O)c1cc(=O)n(CCc2ccc(OC)c(OC)c2)c(=Nc2ccc(F)c(Cl)c2)s1	13	7	55*	-30	50	17
NS(=O)(=O)c1ccc(Sc2ccccn2)c([N+](=O)[O-])c1	7	1	-9	2	0	4
CCC(C)Nc1nc(-c2ccccn2)nc2ccccc12 (stereo unspecified)	36	27	17	48*	?	28
CC1CCCC(CC(N)=O)CC1 (stereo unspecified)	-12	1	2	-3	94*	6
COc1cc(CC(=O)N(c2ccccc2)c2nc(C)cs2)cc(OC)c1OC	3	12	1	52*	3	-20
COc1ccccc1CN1CC2(C1)[C@H](c1ccccc1)[C@H](CO)N2Cc1ccccc1	-4	nt	21	nt	nt	nt
CCNC(=O)c1cc2c(c(-c3cccc(-c4cccnc4)c3)n1)[C@H](CCO)N(S(C)(=O)=O)C2	55*	nt	1	nt	nt	40
CO[C@H]1CN(C)C(=O)c2cc(C#N)ccc2OC[C@H]2O[C@H](CC[C@@H]2OC)CCN(C)C(=O)[C@H]1C	-5	nt	7	nt	nt	-2
C=C1C(=O)[C@@]23[C@H](O)C[C@@H]4C(C)(C)CC[C@H](O)[C@]4(C)[C@@H]2C[C@H](O)[C@@H]1[C@H]3O	1	42	35	-13	97*	97*
COC(=O)c1ccc(CNC(=O)c2sccc2-c2ccccc2)cc1	4	79*	-5	4	17	15
CC1=C(C)C(=O)C(CCCCC#CCCCC#CCO)=C(C)C1=O	nt	32	nt	43*	-1	nt
CC(C)NC(=O)Nc1ccc2c(c1)C(=O)N([C@@H](C)CO)C[C@@H](C)[C@@H](CN(C)Cc1ccccc1)O2	2	nt	0	nt	nt	-4
CN(C[C@H]1N[C@@H](CO)[C@@H]1c1ccc(-c2cccc(F)c2)cc1)S(C)(=O)=O	14	nt	-5	nt	nt	100*
C[C@@H]1CCCCO[C@H](CN(C)C)[C@H](C)CN([C@@H](C)CO)C(=O)c2cc(NS(=O)(=O)c3ccc(Cl)cc3)ccc2O1	10	nt	-15	nt	nt	97*
COc1ccc(-n2c(C)c([N+](=O)[O-])c3ccc(O)c(CN(C)C)c32)cc1	nt	-13	nt	70*	4	nt
C#CCOCCOCCOCCNc1nc(N2CCN(C(=O)CCCCCCCCCCNC(=O)[C@H]([C@@H](C)CC)n3cc(CCCCCN)nn3)CC2)nc(N2CCN(C(=O)CCCCCCCCCCNC(=O)[C@H]([C@@H](C)CC)n3cc(CCCCN=C(N)N)nn3)CC2)n1	nt	99*	nt	10	37	nt
Cc1cc(C)c(S(=O)(=O)Nc2nnc(C)s2)c(C)c1	nt	4	nt	3	3	nt
